Data published in PubChem BioAssay (Tox21).
Inconclusive results are not listed. The source made the active and inactive calls. Unless noted, calls follow the shape of the dose curve; as a rule, active = well fitted curve in the direction sought with a large enough effect in the repeat runs; inconclusive = weak or mixed curves; inactive = no such curve, though single readings can be large; an effect the other way counts as inactive or inconclusive.

How the values were obtained:
[1] = biological target: Aryl hydrocarbon receptor (Homo sapiens) (UniProt P35869); assay: qHTS assay to identify small molecule that activate the aryl hydrocarbon receptor (AhR) signaling pathway (AID 743085);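 also: HG2L7.5c1 human HepG2 liver cells with stably integrated DRE-driven firefly reporter; series mostly up to about 70 µM; nearly all actives have a fitted effect of over 15% in size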
Sequence of Aryl hydrocarbon receptor (Homo sapiens) (P35869 whole entry, looked up): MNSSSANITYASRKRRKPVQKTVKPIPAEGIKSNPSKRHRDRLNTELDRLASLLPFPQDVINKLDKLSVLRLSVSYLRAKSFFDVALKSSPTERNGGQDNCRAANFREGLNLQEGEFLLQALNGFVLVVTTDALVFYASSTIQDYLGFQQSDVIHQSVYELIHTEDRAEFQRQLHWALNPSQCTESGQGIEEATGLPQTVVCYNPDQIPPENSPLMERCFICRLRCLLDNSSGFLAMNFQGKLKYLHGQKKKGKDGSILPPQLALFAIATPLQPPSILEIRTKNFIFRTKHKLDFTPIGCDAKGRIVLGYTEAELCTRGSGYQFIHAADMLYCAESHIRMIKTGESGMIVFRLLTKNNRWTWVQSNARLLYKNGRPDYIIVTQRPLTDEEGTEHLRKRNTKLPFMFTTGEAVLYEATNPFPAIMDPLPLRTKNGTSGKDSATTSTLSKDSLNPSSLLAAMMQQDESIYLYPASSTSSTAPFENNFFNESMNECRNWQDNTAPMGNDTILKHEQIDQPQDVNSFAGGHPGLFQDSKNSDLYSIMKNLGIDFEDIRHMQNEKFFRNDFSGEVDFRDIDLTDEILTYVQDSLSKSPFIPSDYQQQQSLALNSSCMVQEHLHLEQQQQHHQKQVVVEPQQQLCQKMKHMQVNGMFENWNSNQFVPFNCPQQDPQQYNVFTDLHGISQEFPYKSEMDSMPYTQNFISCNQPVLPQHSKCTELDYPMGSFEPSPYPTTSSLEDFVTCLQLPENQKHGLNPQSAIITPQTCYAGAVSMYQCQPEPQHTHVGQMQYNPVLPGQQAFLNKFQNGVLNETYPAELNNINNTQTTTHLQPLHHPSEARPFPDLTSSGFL
Method in brief: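 HepG2 cells (HG2L7.5c1) stably carrying a firefly luciferase reporter driven by 20 dioxin responsive elements were exposed to compound for 24 h at 37C after a 5 h settling period; luminescence rise (ONE-Glo) indicated activation.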

[2] = biological target: Peroxisome proliferator-activated receptor gamma (Homo sapiens) (UniProt P37231); assay: qHTS assay to identify small molecule agonists of the peroxisome proliferator-activated receptor gamma (PPARg) signaling pathway (AID 743094; active = well fitted activation curve with a large enough effect in the signal ratio in the repeat runs, not every such curve was filed as active; the % refers to the signal ratio)
Sequence of Peroxisome proliferator-activated receptor gamma (Homo sapiens) (P37231 whole entry, looked up): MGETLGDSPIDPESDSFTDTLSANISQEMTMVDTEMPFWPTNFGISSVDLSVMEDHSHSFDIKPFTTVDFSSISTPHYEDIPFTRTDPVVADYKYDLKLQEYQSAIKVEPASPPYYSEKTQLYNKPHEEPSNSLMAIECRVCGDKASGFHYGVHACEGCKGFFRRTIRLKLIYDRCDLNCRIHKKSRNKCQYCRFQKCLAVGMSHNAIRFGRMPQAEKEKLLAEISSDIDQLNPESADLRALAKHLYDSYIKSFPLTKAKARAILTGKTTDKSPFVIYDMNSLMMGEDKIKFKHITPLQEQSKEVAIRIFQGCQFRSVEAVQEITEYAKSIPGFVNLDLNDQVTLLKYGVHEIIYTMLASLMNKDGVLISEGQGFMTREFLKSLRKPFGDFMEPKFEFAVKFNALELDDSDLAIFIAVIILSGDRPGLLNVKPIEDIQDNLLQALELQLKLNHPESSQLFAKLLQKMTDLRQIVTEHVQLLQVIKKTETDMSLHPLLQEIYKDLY
Method in brief: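 HEK293H PPARg-bla cells, 5 h settle at 37C/5% CO2; compound (DMSO) 17 h, 37C; B/G FRET substrate 1 h RT; fluorescence intensity read-out. qHTS format.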

[3] = qHTS assay to identify small molecule antagonists of the peroxisome proliferator-activated receptor gamma (PPARg) signaling pathway - cell viability counter screen (AID 743194); settings: Potency: co-treated with 50 nM rosiglitazone; also: nearly all actives have a fitted effect of over 55% in size
Method in brief: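 Viability was measured as CellTiter-Glo luminescence in GeneBLAzer PPARg UAS-bla HEK293H cells. These cells had been exposed 17 h at 37 C to compounds together with rosiglitazone at 50 nM final, with the beta-lactamase readout taken in the same wells.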

[4] = qHTS assay for small molecule agonists of the antioxidant response element (ARE) signaling pathway (AID 743202; active = well fitted activation curve with a large enough effect in the signal ratio in the repeat runs, not every such curve was filed as active; the % refers to the signal ratio)
Method in brief: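 After 16 hours of compound treatment at 37 C, HepG2 cells with a stably integrated ARE-driven beta-lactamase reporter were loaded 2 hours at room temperature with LiveBLAzer B/G FRET substrate and fluorescence intensity measured.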

[5] = qHTS assay for small molecule agonists of the antioxidant response element (ARE) signaling pathway - cell viability counter screen (AID 743203; calls by dose curve; also: nearly all actives have a fitted effect of over 55% in size)
Method in brief: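 Luminescence read-out (CellTiter-Glo, 30 min at room temperature) measured cell viability in the same wells as the ARE beta-lactamase reporter. HepG2 ARE-bla cells were treated with compounds for 16 hrs at 37C/5% CO2.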

[6] = qHTS assay for small molecule activators of the heat shock response signaling pathway - cell viability counter screen (AID 743209); also: nearly all actives have a fitted effect of over 50% in size
Method in brief: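 HSE-bla HeLa; 1500 cells/well; overnight 37 C, 5% CO2; compound 5 h 37 C; LiveBLAzer B/G substrate 2.5 h RT; CellTiter-Glo 30 min RT; luminescence.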

[7] = qHTS assay for small molecule activators of the heat shock response signaling pathway (AID 743210; active = well fitted activation curve with a large enough effect in the signal ratio in the repeat runs, with a control signal flat, not every such curve was filed as active; the % refers to the signal ratio; also: series mostly up to about 63 µM)
Method in brief: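 Compound exposure lasted 5 h at 37 C in HeLa cells carrying a heat-shock-element-driven beta-lactamase reporter. Read-out: fluorescence intensity after 2.5 h room-temperature loading with LiveBLAzer B/G FRET substrate.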

[8] = qHTS assay to identify small molecule agonists of the peroxisome proliferator-activated receptor delta (PPARd) signaling pathway - cell viability counter screen (AID 743211); also: nearly all actives have a fitted effect of over 55% in size
Method in brief: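 PPARd-bla HEK293H cells (UAS-beta-lactamase reporter) were treated with compounds for 17 h at 37 C. Viability was then read in the same wells by CellTiter-Glo luminescence after 30 min at room temperature.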

[9] = biological target: Peroxisome proliferator-activated receptor delta (Homo sapiens) (UniProt Q03181); assay: qHTS assay to identify small molecule agonists of the peroxisome proliferator-activated receptor delta (PPARd) signaling pathway (AID 743212; calls by dose curve)
Sequence of Peroxisome proliferator-activated receptor delta (Homo sapiens) (Q03181 whole entry, looked up): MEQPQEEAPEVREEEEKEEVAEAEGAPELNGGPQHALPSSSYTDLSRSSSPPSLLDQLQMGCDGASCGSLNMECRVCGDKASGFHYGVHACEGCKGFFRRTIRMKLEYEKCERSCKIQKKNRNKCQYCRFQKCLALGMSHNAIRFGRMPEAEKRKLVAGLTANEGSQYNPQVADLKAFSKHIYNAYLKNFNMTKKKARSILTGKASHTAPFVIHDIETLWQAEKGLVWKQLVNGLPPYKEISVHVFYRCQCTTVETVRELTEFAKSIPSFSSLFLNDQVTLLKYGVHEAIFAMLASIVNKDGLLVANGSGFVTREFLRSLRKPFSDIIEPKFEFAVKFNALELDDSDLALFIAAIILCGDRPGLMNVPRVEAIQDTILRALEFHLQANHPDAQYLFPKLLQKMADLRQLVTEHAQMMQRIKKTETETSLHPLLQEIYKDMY
Method in brief: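 Beta-lactamase reporter readout: a ratiometric FRET signal from the LiveBLAzer substrate after 2 h at room temperature. Compound exposure at 37 °C in PPARδ-bla HEK293H cells driven by an upstream activator sequence.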

[10] = qHTS assay to identify small molecule antagonists of the peroxisome proliferator-activated receptor delta (PPARd) signaling pathway - cell viability counter screen (AID 743213); also: nearly all actives have a fitted effect of over 50% in size
Method in brief: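 Agonist-stimulated (L165041, 300 nM final) HEK293H PPARd UAS-bla cells are exposed to compounds for 17 h at 37 C, and ATP-based luminescence (CellTiter-Glo) from the same wells reports cytotoxicity.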

[11] = biological target: Peroxisome proliferator-activated receptor delta (Homo sapiens) (UniProt Q03181); assay: qHTS assay to identify small molecule antagonists of the peroxisome proliferator-activated receptor delta (PPARd) signaling pathway (AID 743215; active = well fitted inhibition curve with a large enough effect in the signal ratio in the repeat runs, not every such curve was filed as active; the % refers to the signal ratio; also: series mostly up to about 62 µM)
Method in brief: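 HEK293H GeneBLAzer PPARd UAS-bla reporter cells; cpd + L165041 300 nM final, 17 h 37 C; LiveBLAzer B/G FRET substrate 2 h RT; fluorescence intensity read-out. Antagonist mode.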

[12] = qHTS assay to identify small molecule agonists of the farnesoid-X-receptor (FXR) signaling pathway - cell viability counter screen (AID 743218); also: nearly all actives have a fitted effect of over 45% in size
Method in brief: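 Luminescence from CellTiter-Glo, read after 30 min at RT, reports viability of GeneBLAzer FXR-UAS-bla HEK 293T cells treated 16 h with compounds in the wells used for the beta-lactamase reporter.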

[13] = biological target: Vitamin D3 receptor (Homo sapiens) (UniProt P11473); assay: qHTS assay to identify small molecule agonists of the vitamin D receptor (VDR) signaling pathway (AID 743222; calls by dose curve)
Sequence of Vitamin D3 receptor (Homo sapiens) (P11473 whole entry, looked up): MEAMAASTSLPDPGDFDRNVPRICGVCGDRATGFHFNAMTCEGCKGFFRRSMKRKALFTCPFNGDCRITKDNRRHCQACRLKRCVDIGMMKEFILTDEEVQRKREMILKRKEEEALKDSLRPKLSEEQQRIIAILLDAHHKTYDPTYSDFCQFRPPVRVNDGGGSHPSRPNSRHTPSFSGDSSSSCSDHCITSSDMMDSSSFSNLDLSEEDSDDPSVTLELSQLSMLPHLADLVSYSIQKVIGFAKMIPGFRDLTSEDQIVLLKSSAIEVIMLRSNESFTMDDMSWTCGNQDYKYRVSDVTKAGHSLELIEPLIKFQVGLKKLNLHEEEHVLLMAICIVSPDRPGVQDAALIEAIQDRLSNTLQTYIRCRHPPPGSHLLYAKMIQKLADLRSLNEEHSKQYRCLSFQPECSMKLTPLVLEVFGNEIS
Method in brief: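 Beta-lactamase reporter readout (LiveBLAzer B/G FRET, 2 h RT) in VDR-bla cells after 16 h compound treatment at 37C, 5% CO2; cells pre-incubated 4 h before pin transfer of DMSO solutions.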

[14] = biological target: Vitamin D3 receptor (Homo sapiens) (UniProt P11473); assay: qHTS assay to identify small molecule antagonists of the vitamin D receptor (VDR) signaling pathway (AID 743223; active = well fitted inhibition curve with a large enough effect in the signal ratio in the repeat runs, not every such curve was filed as active; the % refers to the signal ratio)
Method in brief: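 VDR-bla cells were plated, incubated 4 h at 37C, then given compound and 1alpha,25-dihydroxyvitamin D3 (3 nM final). After 16 h at 37C, LiveBLAzer B/G FRET substrate was added for 2 h at room temperature and fluorescence read.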

[15] = qHTS assay to identify small molecule agonists of the vitamin D receptor (VDR) signaling pathway - cell viability counter screen (AID 743224); also: series mostly up to about 63 µM; nearly all actives have a fitted effect of over 50% in size
Method in brief: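 Cytotoxicity counter screen: VDR-bla cells, 16 h compound exposure at 37C, 5% CO2; CellTiter-Glo luminescence, 30 min RT, same wells as bla read.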

[16] = biological target: Peroxisome proliferator-activated receptor gamma (Homo sapiens) (UniProt P37231); assay: qHTS assay to identify small molecule antagonists of the peroxisome proliferator-activated receptor gamma (PPARg) signaling pathway (AID 743191; calls by dose curve; also: series mostly up to about 63 µM; nearly all actives have a fitted effect of over 30% in size)
Method in brief: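 Beta-lactamase reporter under UAS control in HEK293H PPARg-bla cells; compound treatment 17 h at 37C. Read-out: fluorescence intensity after 1 h room-temperature incubation with LiveBLAzer B/G FRET substrate.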

[17] = qHTS assay to identify small molecule antagonists of the farnesoid-X-receptor (FXR) signaling pathway - cell viability counter screen (AID 743221; active = well fitted cell-killing curve with a large enough effect in the repeat runs, not every such curve was filed as active; also: nearly all actives have a fitted effect of over 50% in size)
Method in brief: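 FXR-UAS-bla HEK 293T cells were treated with test compounds plus chenodeoxycholic acid (50 uM final) for 16 h at 37 C. Cell viability in the same wells was then read as CellTiter-Glo luminescence after 30 min at room temperature.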

[18] = qHTS assay to identify small molecule that activate the aryl hydrocarbon receptor (AhR) signaling pathway - cell viability counter screen (AID 743086);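 also: HepG2 liver cells carrying the AhR DRE luciferase reporter; series mostly up to about 70 µM; nearly all actives have a fitted effect of over 45% in size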
Method in brief: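 Cytotoxicity counter screen: CellTiter-Fluor signal (30 min, 37 C) in 4000 HepG2 cells/well carrying the DRE-luciferase reporter, following 24 h compound exposure at 37 C.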

[19] = biological target: Bile acid receptor (Homo sapiens) (UniProt Q96RI1); assay: qHTS assay to identify small molecule antagonists of the farnesoid-X-receptor (FXR) signaling pathway (AID 743217; active = well fitted inhibition curve with a large enough effect in the signal ratio in the repeat runs, not every such curve was filed as active; the % refers to the signal ratio)
Sequence of Bile acid receptor (Homo sapiens) (Q96RI1 whole entry, looked up): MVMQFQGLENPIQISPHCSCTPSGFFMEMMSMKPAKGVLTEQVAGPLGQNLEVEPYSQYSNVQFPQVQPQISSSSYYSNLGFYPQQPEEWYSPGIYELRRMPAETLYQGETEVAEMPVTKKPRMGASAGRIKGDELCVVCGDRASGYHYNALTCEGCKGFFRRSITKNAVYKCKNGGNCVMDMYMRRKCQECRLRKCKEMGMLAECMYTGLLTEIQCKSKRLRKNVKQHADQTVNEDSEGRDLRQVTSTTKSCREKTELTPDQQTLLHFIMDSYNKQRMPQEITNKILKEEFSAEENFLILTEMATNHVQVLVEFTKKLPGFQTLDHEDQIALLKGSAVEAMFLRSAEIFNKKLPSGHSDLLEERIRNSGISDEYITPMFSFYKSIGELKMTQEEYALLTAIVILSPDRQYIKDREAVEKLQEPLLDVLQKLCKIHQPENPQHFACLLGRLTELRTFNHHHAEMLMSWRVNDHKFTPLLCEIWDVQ
Method in brief: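 Read-out: beta-lactamase FRET fluorescence (LiveBLAzer B/G substrate, 2 h, room temperature) in GeneBLAzer FXR-UAS-bla HEK 293T cells. Compounds were co-dosed with 50 uM chenodeoxycholic acid (final) and incubated 16 h at 37 °C.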

[20] = biological target: Bile acid receptor (Homo sapiens) (UniProt Q96RI1); assay: qHTS assay to identify small molecule agonists of the farnesoid-X-receptor (FXR) signaling pathway (AID 743220; active = well fitted activation curve with a large enough effect in the signal ratio in the repeat runs, not every such curve was filed as active; the % refers to the signal ratio)
Method in brief: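 FXR-UAS-bla HEK 293T cells carrying a UAS-driven beta-lactamase reporter were plated for 5 h at 37C/5% CO2, then exposed to DMSO-dissolved Tox21 10K compounds for 16 h at 37C. A LiveBLAzer B/G FRET substrate was loaded for 2 h at room temperature before fluorescence reading.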

Measured: Potency

C=C1CC[C@@]2(O)[C@H]3Cc4ccc(O)c5c4[C@@]2(CCN3CC2CC2)[C@H]1O5
not listed: [16] | [17] | [18] | [19] | [20]
inactive: all other assays above

[P]#[In]
not listed: [3] | [14] | [18] | [19] | [20]
inactive: all other assays above

N#CN=C1SCCN1Cc1ccc(Cl)nc1
not listed: [3] | [13] | [14] | [18] | [19] | [20]
inactive: all other assays above

CNC(=O)O/N=C(/CSC)C(C)(C)C
not listed: [1] | [3] | [9] | [11] | [19] | [20]
inactive: all other assays above

CCOC(=O)C(SP(=S)(OC)OC)c1ccccc1 (stereo not given)
not listed: [1] | [9] | [11] | [12] | [16]
inactive: all other assays above

O=c1[nH]c2ccccc2o1
not listed: [1] | [9] | [14] | [16] | [17] | [19] | [20]
inactive: all other assays above

CCOC(=O)N(C)N=O
not listed: [1] | [4] | [16] | [19] | [20]
inactive: all other assays above

CC1=C2[C@H]3OC(=O)[C@@H](C)[C@@H]3CC[C@@]2(C)C=CC1=O
not listed: [1] | [4] | [13] | [14] | [16]
inactive: all other assays above

CC(C)[N+](C)(CCC(C(N)=O)(c1ccccc1)c1ccccc1)C(C)C
inactive: [18] | [2] | [3] | [5] | [6] | [7] | [8] | [10] | [17] | [15]

CCCOC(=O)Cc1ccc(OCC(=O)N(CC)CC)c(OC)c1
not listed: [1] | [3] | [9] | [10] | [11] | [13] | [14]
inactive: all other assays above

CCC1(CC)C(=O)C=CNC1=O
not listed: [1] | [13] | [14] | [16] | [19] | [20]
inactive: all other assays above

C/C(=N\NC(=O)Nc1cc(F)cc(F)c1)c1ncccc1C(=O)O
not listed: [1] | [9] | [11] | [12] | [16]
inactive: all other assays above

CCNP(=S)(OC)O/C(C)=C/C(=O)OC(C)C (stereo not given)
not listed: [1] | [9] | [11] | [16] | [19] | [20]
inactive: all other assays above

CC(C)c1ccc(O)cc1
not listed: [1] | [4] | [11] | [19] | [20]
inactive: all other assays above

CC[C@@H](CO)NC(=O)[C@@H]1C=C2c3cccc4c3c(cn4C)C[C@H]2N(C)C1
not listed: [1] | [2] | [16] | [17]
inactive: all other assays above

CNC(=O)NC(O)C(Cl)(Cl)Cl (stereo not given)
not listed: [1] | [9] | [10] | [16] | [19] | [20]
inactive: all other assays above

CN(C)C1CCCCC1
not listed: [1] | [3] | [7] | [10] | [16] | [17] | [19] | [20]
inactive: all other assays above

C[N+]1(C)CCCCC1
not listed: [1] | [3] | [8] | [16] | [19] | [20]
inactive: all other assays above

O=[N+]([O-])CCO
inactive: [18] | [2] | [3] | [5] | [6] | [8] | [10] | [12] | [15]

CNC(=O)Oc1ccccc1C(C)C
not listed: [1] | [9] | [11] | [14] | [16] | [19] | [20]
inactive: all other assays above
